MARV entry inh – inhibitors of Marburg virus binding or cell entry. Potency, µM (series often up to 37.8 µM), for the others: at the top dose activity change, negative = inhibition, usual class: inhibitors. 1.8% of 300,000 active. AID 540276. Marburg virus pseudotyped entry inhibition, cell reporter; calls by dose curve; tested in HEK293 cells
FMDV inh – antivirals against foot and mouth disease virus; FMDV antiviral cell-based qHTS; Potency, µM (top dose mostly 57.9 µM), for the others: at the top dose activity change, negative = inhibition, hits mostly inhibitors; 1.2% of 410,000 active; calls by dose curve; tested in HEK293T cells; also: read-out not given here; nearly all actives have a fitted effect of over 45% in size
LASV entry inh – inhibitors of Lassa virus binding or cell entry | Potency, µM (doses to about 37.9 µM), for inactives: top-dose activity change, negative = inhibition, hits mostly inhibitors | Lassa virus pseudotype entry inhibition, cell reporter | 1.2% of 300,000 active; calls by dose curve; tested in HEK293 cells; also: nearly all actives have a fitted effect of over 50% in size
HCV inhibitor – inhibitors of hepatitis C virus infection. Potency, µM (doses to about 41.8 µM), for inactives: at the highest dose activity change, negative = inhibition, most hits filed as inhibitors. Huh7.5.1 HCVcc-Cre infection, luciferase reporter, 44 h. 3.4% of 340,000 active; active = well fitted inhibition curve with a large enough effect; inconclusive = small, poorly fitted or top-dose-only effect, or another doubt; inactive = no such curve, though single readings can be large or run the other way
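Seed cells (1,000/well) for 4 h; treat with compound and infect with HCVcc-Cre, moi about 0.5. Incubate 44 h, then detect luciferase activity.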
VACV Venus inh – inhibitors of vaccinia virus (Venus reporter) | Vaccinia virus Venus reporter expression, fluorescence | Potency, µM (highest dose often 36.5 µM), for the others: at the highest dose activity change, negative = inhibition, usual class: inhibitors | 0.46% of 330,000 active | AID 720580; calls by dose curve; tested in A549 cells; also: nearly all actives have a fitted effect of over 30% in size
VACV mCherry inh – inhibitors of vaccinia virus infection (mCherry reporter signal); Vaccinia virus mCherry reporter infection, fluorescence; Potency, µM (titrated, usually from 36.5 µM), inactives show top-dose activity change, negative = inhibition, most hits filed as inhibitors; 0.63% of 310,000 active; calls by dose curve; tested in A549 cells; also: nearly all actives have a fitted effect of over 35% in size
* hit, by the source's call; i = inactive; ? = inconclusive; / = no result given; ! = not active in a repeat; [ ] = another dose, or the depositor's remark. In the library only some 5.3% were active in any assay of this set; here they are far more common. % is scaled to controls: 0 for no effect and ±100 for the full control effect; potency is read from the fitted curve at half-maximal effect.

SMILES	MARV entry inh	FMDV inh	LASV entry inh	HCV inhibitor	VACV Venus inh	VACV mCherry inh
COCCSc1ccccc1C(=O)N1CCN(c2ccccc2)CC1	-20%	-9%	-27%	15%	/	/
CC1(c2cc(F)ccc2F)NC(=O)N(CC(=O)Nc2cccc(S(=O)(=O)N3CCCC3)c2)C1=O (centres undefined)	/	-19%	/	2%	/	/
CC(C)(C)c1cc(C2=CSC3=NCCN23)cc(C(C)(C)C)c1O	/	?	/	5.6µM*	/	/
c1csc(-c2nc3ccccn3c2NC2CCCCC2)c1	?	?	?	-15%	-20%	-19%
COc1cc(-c2cc(C(=O)Nc3c(Cl)cc(Cl)cc3Cl)c3ccccc3n2)cc(OC)c1OC	?	?	?	10µM*	-14%	i
CC(=O)N1CCCc2cc(S(=O)(=O)N(CCN(C)C)Cc3ccccc3)ccc21	/	-2%	25%[46.1 µM]	/	-2%	0%
CCCn1nc(NC(=O)c2ccco2)c2cc3cc(C)ccc3nc21	/	4%	/	13µM*	/	/
CCOc1ccc(Cl)cc1C1=CC(=O)C[C@H](c2ccc(OC)cc2)C1	/	0%	/	8.9µM*	-25%	i
COc1ccc(Br)cc1C(C[N+](=O)[O-])c1c(N)n(C)c(=O)n(C)c1=O (centres undefined)	/	?	/	4µM*	/	/
COc1ccc(NC(=O)c2oc3ccccc3c2NC(=O)C23CC4CC(CC(C4)C2)C3)cc1	?	-11%	2%[46.1 µM]	/	-5%	-10%
O=C(NC1CCCC1)C(c1ccccc1)N(Cc1ccc2c(c1)OCO2)C(=O)Cc1cccs1 (centres undefined)	?	-3%	?	0%	?	-26%
CCn1c(=NC(=O)C2COc3ccccc3O2)sc2c(OC)ccc(OC)c21 (centres undefined)	/	12%	/	11µM*	/	/
NC(=O)c1sc(-n2cnc3ccccc32)cc1OCc1ccccc1Br	/	/	8.9µM*	/	/	/
CC(=O)c1ccc(N2CCN(c3ccc(S(=O)(=O)NCCCN(C)C)cc3[N+](=O)[O-])CC2)cc1	/	-20%	/	11µM*	/	/
C=C1CC2(OC1=O)c1ccccc1CCc1ccccc12	?	22µM*	20µM*	?	14µM*	?
Oc1cc(O)c(/C=C/c2ccnc3ccccc23)c(O)c1	/	/	/	/	-3%	29%
Cc1ccc(NC(=O)c2sc3nc[nH]c(=O)c3c2C)cc1C	/	24%	2%[46.1 µM]	/	-13%[7.34 µM]	-23%[7.34 µM]
Cc1ccc(CNCc2ccccc2)s1	-8%[46.1 µM]	0%	9%[46.1 µM]	/	-13%	-1%
CCN(C(=O)C1CCN(c2nc(-c3ccc(OC)cc3)no2)CC1)c1ccc(OC)cc1	/	?	/	8.9µM*	?	-14%
COc1ccc(-n2c(NCCN(C)C)nc3sc4c(c3c2=O)CCCCC4)cc1	23µM*	-29%	-19%	?	-23%	i
CCOc1ccc2nc3sc(C(=O)N4CCN(C)CC4)c(N)c3cc2c1	-3%	4%	23%	11µM*	/	/
C=Cc1ccc(CN2C(=O)N(c3ccc(CC)cc3)S(=O)(=O)c3ccccc32)cc1	/	-12%	-5%[46.1 µM]	/	-5%	-4%
CC(=O)Nc1cccc(-c2csc(NCc3ccccc3)n2)c1	/	2%	/	-21%	/	/
Cc1cc(C)n(C(C)CC(=O)Nc2ccc(Cl)cc2C)n1 (centres undefined)	/	-7%	-14%[46.1 µM]	/	-5%	-3%
Cn1c(SCC(=O)N2CCN(c3ccccc3)CC2)nnc1-c1cc2ccccc2o1	?	3.5µM*	-20%	?	/	/
SMILES	MARV entry inh	FMDV inh	LASV entry inh	HCV inhibitor	VACV Venus inh	VACV mCherry inh
Cc1cc(C)n(-c2ccc(C(=O)Nc3cccc([N+](=O)[O-])c3)cc2)n1	?	-29%	4%	11µM*	-6%	-18%
Cc1nc(-c2ccccn2)nc(SCC(=O)c2ccc(F)cc2)c1Cl	/	-19%	/	?	/	/
Cn1nnc2cc(NC(=O)Nc3ccccc3F)ccc21	/	1%	/	/	-10%	-4%
CC(Oc1ccccc1F)C(=O)N1CCC(c2nc3ccccc3o2)CC1 (centres undefined)	30%[46.1 µM]	0%	-28%[46.1 µM]	/	-5%	2%
CSc1ccc(/C=N/NC(=O)c2sccc2C)cc1	10µM*	-6%	?	-2%	-19%	-2%
CCOC(=O)CCN1C(=O)[C@@H]2[C@H]3[C@H](O)[C@H](O)CC(=NNC(=O)OCc4ccc(OC)cc4)[C@@H]3CC[C@H]2C1=O	12%[14.2 µM]	/	?	/	/	/
O=C(c1ccccc1Cc1ccccc1)N1CCN(S(=O)(=O)c2ccc(F)cc2)CC1	8%	-15%	8%	36%	-2%	i
COc1cc(-c2cc(C(=O)Nc3ccc(S(N)(=O)=O)cc3)c3ccccc3n2)cc(OC)c1OC	-40%[46.1 µM]	-14%	?	?	10%	1%
Cc1ccsc1/C=C/c1ccc2ccccc2n1	?	-27%	13µM*	14%	-9%	-18%
O=C(c1ccc(F)cc1)C1CCN(CCn2c(=O)[nH]c3ccccc3c2=O)CC1	11µM*	-14%	0%	?	-19%	-1%
CCOc1ccc(C[C@H]2CC(=O)NC2=O)cc1	0%	/	/	/	/	/
CC(=O)Nc1cccc(-c2cc3c(c4c2ccn4C)C2CCC3C2)c1 (centres undefined)	/	/	4%[46.1 µM]	/	/	/
CCCSc1nsc(NC(=O)CC)n1	13µM*	-1%	?	-19%	-12%	i
O=C(CCl)N(O)c1ccc(C=Cc2ccccc2)cc1	?	20%	8.9µM*	?	-4%	-3%
Cc1c(Cc2ccc3c(c2)OCO3)sc(NC(=O)C2CC2)c1C(N)=O	7%[46.1 µM]	?	8.9µM*	-5%	?	?
COc1ccc(CCNc2ncnc3c2c(-c2ccccc2)cn3-c2cccc(Cl)c2)cc1OC	/	25µM*	?	/	-11%	-19%
CCCC(=O)Nc1cccc(NC(=O)c2ccc([N+](=O)[O-])cc2Cl)c1	-7%	-16%	0%	7.9µM*	-13%	i
CN(C)CCCNc1cc(C(C)(C)C)nc2c(-c3ccc(Cl)cc3)cnn12	?	1%	?	10µM*	-5%[7.34 µM]	i[7.34 µM]
COc1ccc(-n2c(N3CCN(C)CC3)nc3sc4c(c3c2=O)CCCCC4)cc1	-11%	9%	-21%	13µM*	/	/
COc1ccc(CN(C)C(=O)c2ccc(OCC(=O)Nc3cccc(C(F)(F)F)c3)c(OC)c2)c(OC)c1	?	?	?	0.56µM*	?	-3%
COc1ccc(C(=O)Oc2ccc(C(c3c(C)[nH][nH]c3=O)c3c(C)[nH][nH]c3=O)cc2)cc1	?	10%	6%[46.1 µM]	/	4%	-2%
C[C@@H]1CN(Cc2ccc3c(c2)CN(Cc2cccc4cccnc24)CCO3)C[C@H](C)O1	/	2%	/	/	-1%	-7%
